Test results reported in PubChem BioAssay AID1851 (National Center for Advancing Translational Sciences (NCATS), 2009).
The whole screen tested about 16,000 compounds, of which about 5,100 (32%) were called active. Another 25% or so got no clear call; they are omitted. The call rests on the fitted dose curve; in most records, active means well fitted curve in the direction sought with a large enough effect; inconclusive means small, poorly fitted or top-dose-only effect, or effect the other way; inactive means no such curve, though single readings can be large or run the other way. This is one part of the list.

What follows are compounds tested against Cytochrome P450 3A4 (Homo sapiens) (UniProt P08684) (assay: Cytochrome panel assay with activity outcomes). Settings: recombinant CYP, pro-luciferin dealkylation, luminescence, p450-cyp3a4; series mostly up to 57.1 µM; activity, negative = inhibition: at the top concentration.
Sequence of Cytochrome P450 3A4 (Homo sapiens) (P08684 whole entry, looked up): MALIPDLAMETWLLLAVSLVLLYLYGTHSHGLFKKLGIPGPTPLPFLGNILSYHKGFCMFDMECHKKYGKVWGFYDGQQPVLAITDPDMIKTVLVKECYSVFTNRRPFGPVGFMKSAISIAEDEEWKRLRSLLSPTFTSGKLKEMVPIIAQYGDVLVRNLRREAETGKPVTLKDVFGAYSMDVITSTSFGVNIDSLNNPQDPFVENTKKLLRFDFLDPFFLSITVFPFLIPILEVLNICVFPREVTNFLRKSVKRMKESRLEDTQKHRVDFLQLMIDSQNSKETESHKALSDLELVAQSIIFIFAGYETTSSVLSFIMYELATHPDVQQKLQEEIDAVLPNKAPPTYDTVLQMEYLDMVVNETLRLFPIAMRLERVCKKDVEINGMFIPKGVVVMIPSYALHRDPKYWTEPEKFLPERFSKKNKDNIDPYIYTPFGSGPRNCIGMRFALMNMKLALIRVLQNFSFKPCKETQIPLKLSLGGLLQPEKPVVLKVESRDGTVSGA
On the % scale 0 is the no-effect control and ±100 the full control effect.

| SMILES | activity, negative = inhibition | AC50 |
| --- | --- | --- |
| CCOc1c2ccc(C(=O)NCc3ccc4c(c3)OCO4)cc2nn1CC | 14.3% [at 2.29 µM] (inactive) | – |
| C=CC[C@@H]1C=C[C@H](O/N=C(\C)CCN2CCCc3nc(C)c(C)cc32)[C@H](CO)O1 | – | 2.51 µM (active) |
| O=C(CNC(=O)c1cccs1)NCC(=O)OCc1ccc(Cl)cc1 | – | 25.1 µM (active) |
| NC(=O)C1CCN(C(=O)CN2C(=O)c3ccccc3S2(=O)=O)CC1 | -1.28% (inactive) | – |
| CCn1cc(C(=O)O)c(=O)c2cc(F)c(N3CCNCC3)nc21 | -15.4% [at 25.6 µM] (inactive) | – |
| Cc1ccc(C)c(-c2cc(C(=O)Nc3sc(C)c(C)c3C(N)=O)c3ccccc3n2)c1 | – | 2.82 µM (active) |
| COc1cc(O)c2c(O)c3c(c4c2c1[C@@]1(C4)C(C)=CCCC1(C)C)[C@H](O)[C@@]1(O)CC(=O)C(C(N)=O)=C(O)[C@]1(O)C3=O | -13.9% [at 11.4 µM] (inactive) | – |
| Cc1ccc(-n2c3c(c(=O)[nH]c2=O)C(C(F)(F)F)(C(F)(F)F)NC(=O)N3)cc1 | -3.33% [at 2.29 µM] (inactive) | – |
| CN(C)S(=O)(=O)Oc1ccsc1C(=O)Nc1ccc(Cl)cc1 | – | 15.8 µM (active) |
| O=C(C[C@@H]1C=Cc2ccccc2N1C(=O)c1ccccc1)c1ccccc1 | – | 3.98 µM (active) |
| Cc1cccc(NC(=S)NNC(=O)c2csc3c2CCCC3)c1 | -15.2% [at 2.29 µM] (inactive) | – |
| Cc1ncc(CSC(=N)N)n1Cc1ccccc1 | 6.78% [at 11.4 µM] (inactive) | – |
| C[C@@]12CC3CC(N)(C1)C[C@@](C)(C3)C2 | 5.36% [at 25.6 µM] (inactive) | – |
| O=C(NN1C(=O)c2ccccc2C1=O)C1CCCCC1 | -9.94% (inactive) | – |
| CCOC(=O)N1CCN(C(=O)CNCc2cccs2)CC1 | -4.69% (inactive) | – |
| Cc1nc2ccccc2n1CC(=O)N/N=C\C=C\c1ccccc1 | 12.7% (inactive) | – |
| CCCC/C=C/C(NC(=O)c1cccs1)c1ccccc1 (configuration not stated) | – | 12.6 µM (active) |
| CCOC(=O)Cn1nnc2c(sc3nc4c(c(-c5ccc(Cl)cc5)c32)CCC4)c1=O | 10.9% (inactive) | – |
| CSc1nnnc2ccccc12 | -8.64% [at 11.4 µM] (inactive) | – |
| OC[C@@H]1O[C@H](n2cnc3c(/C=C(\O)c4ccccc4)ncnc32)[C@H](O)[C@@H]1O | -15.3% [at 11.4 µM] (inactive) | – |
| Cc1ccc(N=CC2=C(O)CC(c3ccco3)CC2=O)cc1 (configuration not stated) | -9.52% (inactive) | – |
| CCOc1ccc(C(=O)CCC(=O)O)cc1 | 4.1% (inactive) | – |
| CCOc1cc(NC(=S)Nc2cccc(C)c2)c(OCC)cc1NC(=O)CC(C)C | – | 11.2 µM (active) |
| Cc1cc(=O)[nH]c2c1c(C)nn2C1CCOC(C)(C)C1 (configuration not stated) | 10.5% (inactive) | – |
| CSc1nncc(-c2ccc(F)c(F)c2)n1 | 13.4% (inactive) | – |
| c1cncc(-c2ccc3ncnc(N4CCNCC4)c3c2)c1 | – | 12.6 µM (active) |

| SMILES | activity, negative = inhibition | AC50 |
| --- | --- | --- |
| O=C(NC1CCCCCC1)c1cccs1 | – | 14.1 µM (active) |
| Nc1nc(SCC(=O)Nc2ccccc2Sc2ccc(Cl)cc2)n[nH]1 | – | 0.708 µM (active) |
| COc1ccc(-n2c(=O)c(-c3ccccc3)nc3cnc(N4CCNCC4)nc32)cc1 | – | inactive |
| CN(C)/C(CN1CCN(C=O)CC1)=C1\N=C(c2ccccc2)OC1=O | – | inactive |
| COc1ncc2nc(-c3cccs3)c(=O)n(CCC#N)c2n1 | – | 10 µM (active) |
| Cc1ccc(S(=O)(=O)Nc2ccc(=O)n(Cc3ccc(Cl)c(Cl)c3)c2)cc1 | – | 3.16 µM (active) |
| COC(=O)C1=C(C)NC(=O)NC1c1ccsc1 (configuration not stated) | -11.7% (inactive) | – |
| CCOC(=O)C1=C(C)NC2(O)c3ccccc3C(=O)C12O (configuration not stated) | 8.09% (inactive) | – |
| COC(=O)N1CCC2(CCN(Cc3cc(C(F)(F)F)cc(C(F)(F)F)c3)CC2)CC1 | -24.3% (inactive) | – |
| c1ccc(CSc2nnc(-c3sccc3-n3cccc3)o2)cc1 | – | 15.8 µM (active) |
| S=C(NCc1ccccn1)Nc1cccc(Cl)c1 | – | 10 µM (active) |
| COc1ccc(/C=N/NC(=O)c2sccc2OCc2ccc(F)cc2)cc1OC | -9.08% [at 2.29 µM] (inactive) | – |
| CN(C)C[C@H]1CCC2=C(C1=O)C(c1ccc(Cl)c(Cl)c1)C1=C(CC[C@H](CN(C)C)C1=O)O2 | – | 0.398 µM (active) |
| O=C(NC[C@@H](O)CO)c1c(I)c(C(=O)NC[C@@H](O)CO)c(I)c(N(CCO)C(=O)CO)c1I | -4.08% [at 25.6 µM] (inactive) | – |
| Oc1ccc2ccccc2c1/C=C\c1ccc2c(Br)cc(Br)c(O)c2n1 | -13.3% [at 11.4 µM] (inactive) | – |
| CS(=O)(=O)N1CCC2(CCN(c3cccc(-c4ccccc4)c3)CC2)CC1 | -21.2% (inactive) | – |
| COc1ccc(C(=O)N2CCC3(CCN(Cc4ccc(C#N)cc4)CC3)CC2)cc1 | -21% (inactive) | – |
| O=C(Nc1ccccc1Cl)c1ccn[nH]1 | 11.2% (inactive) | – |
| COc1ccc(C2C(C(=O)N3CCN(C)CC3)c3ccccc3C(=O)N2C2CCCCC2)cc1 (configuration not stated) | – | 5.01 µM (active) |
| Cc1ccc(C(=O)C2=C(O)C(=O)N(CCCn3ccnc3)C2c2ccc(OC(C)C)cc2)o1 (configuration not stated) | – | 7.94 µM (active) |
| CCOc1ccc(N(CCC#N)S(=O)(=O)c2ccc(OC)cc2)cc1 | – | 11.2 µM (active) |
| Nc1ccccc1SCc1csc(-c2ccc(Cl)cc2)n1 | – | 1 µM (active) |
| CN(C)CCCN1c2ccccc2Sc2cnccc21 | – | 1.58 µM (active) |
| Cc1ccsc1/C=C1/SC(=O)N(CC(=O)N2CCOCC2)C1=O | -0.702% (inactive) | – |
| COc1cccc(Cn2c(=O)c(-c3cccs3)nc3cnc(N4CCNCC4)nc32)c1 | – | 15.8 µM (active) |
| CCCCCCCCC(=O)N/N=C/c1cccc(Br)c1 | -6.69% [at 11.4 µM] (inactive) | – |

| SMILES | activity, negative = inhibition | AC50 |
| --- | --- | --- |
| CCN1CC=C2C(C#N)=C(N)C(C#N)(C#N)[C@H](c3ccoc3)[C@H]2C1 | – | 11.2 µM (active) |
| N[C@@H](CSS(=O)(=O)O)C(=O)O | -15.1% (inactive) | – |
| CCNc1ncc2nc(C)c(=O)n(C3CC3)c2n1 | -24.2% (inactive) | – |
| CCOc1ccc(CC(C(N)=O)C(N)=O)cc1CN(C)C | -4.85% [at 2.29 µM] (inactive) | – |
| CSc1nnc(-c2sccc2OCc2ccccc2)n1C | -26.2% (inactive) | – |
| CCOCCCNC(=O)CCS(=O)(=O)Cc1ccc(C)cc1 | -15.2% (inactive) | – |
| O=C1[C@H]2[C@H]3[C@H](O)[C@H](O)C/C(=N/OC[C@@H](O)COCc4ccco4)[C@H]3CC[C@@H]2C(=O)N1Cc1ccc2c(c1)OCO2 | – | 3.16 µM (active) |
| CC(=O)Nc1ccc2nc(C3CCCCC3)[nH]c2c1 | -26.6% (inactive) | – |
| CCn1c(CCNC(=O)c2ccccc2Cl)n[nH]c1=S | -19.4% (inactive) | – |
| CC1=C(C(=O)Nc2cccnc2)C(c2cccnc2)n2nc(-c3cccs3)nc2N1 (configuration not stated) | – | 14.1 µM (active) |
| COc1ccc(C(C(=O)NCc2ccccc2)N(Cc2cccs2)C(=O)c2cnccn2)cc1 (configuration not stated) | – | 0.708 µM (active) |
| CCOc1ccc(CCNC(=O)CCCN2C(=O)c3ccccc3C2=O)cc1OCC | – | 7.08 µM (active) |
| Cc1nn(C)cc1CNC(=O)CCC(=O)O | 2.19% (inactive) | – |
| CC(=O)NCCNc1ncnc2ccc(-c3ccccc3C(F)(F)F)cc12 | – | 6.31 µM (active) |
| COc1ccc(-c2cc(CNC(C)=O)on2)cc1 | 17.4% (inactive) | – |
| CCN1C(=O)[C@@H]2[C@H]3C(=CC[C@@H]2C1=O)C1(OCCCO1)[C@H]1O[C@@H]1[C@H]3O | -21.4% [at 11.4 µM] (inactive) | – |
| CC(CC(=O)O)CC(=O)Nc1ccc(S(N)(=O)=O)cc1 (configuration not stated) | -4.05% [at 2.29 µM] (inactive) | – |
| CC(C)(C)c1ccc(O)c(CN(Cc2c(O)ccc3ccccc23)C2CCCCC2)c1 | -11.1% [at 11.4 µM] (inactive) | – |
| CNc1ncnc2ccc(-c3ccccc3CN(C)C)cc12 | – | 7.94 µM (active) |
| CCc1cccc2nc3c(c([Si](C)(C)C)c12)Cn1c-3cccc1=O | – | 12.6 µM (active) |
| Nc1cccc2cc(S(=O)(=O)Nc3ccc(C(=O)O)cc3)ccc12 | -7.54% [at 11.4 µM] (inactive) | – |
| COc1cc2c(cc1OC)C(c1ccc(N)cc1)=NNC(=O)C2 | – | 12.6 µM (active) |
| CC(=O)OCCCN1c2ccccc2Nc2nnc(-c3ccccc3)cc21 | – | 12.6 µM (active) |
| CCOc1cc(C)c(S(=O)(=O)Nc2ccc3cn[nH]c3c2)cc1C | – | 0.316 µM (active) |
| CC1(C)CCC(C)(C)c2cc(C(=O)Nc3ccc(C(=O)O)cc3)ccc21 | -26.2% (inactive) | – |
| CCOC(=O)CCN1C(=O)[C@H]2[C@H]3[C@H](O)[C@H](O)C/C(=N/OC[C@@H](O)COCc4ccco4)[C@H]3CC[C@@H]2C1=O | -22.6% [at 11.4 µM] (inactive) | – |

| SMILES | activity, negative = inhibition | AC50 |
| --- | --- | --- |
| O=c1nc(N2CCOCC2)ccn1-c1nc(-c2ccccc2)oc1-c1ccccc1 | -11.6% (inactive) | – |
| C=CCNC(=O)/C(=C\C=C\c1ccccc1)NC(=O)c1ccc(OCCCC)cc1 | – | 8.91 µM (active) |
| Cc1cccc(CNc2ncncc2-c2ccc3c(c2)OCO3)c1 | – | 0.251 µM (active) |
| CC(C)N(CCNC(=O)C1CCN(S(=O)(=O)N2CCOCC2)CC1)Cc1ccccc1 | 22.3% (inactive) | – |
| Cc1ccc(-n2c(=O)[nH]cc(C(=O)N3CCc4ccccc43)c2=O)cc1 | -21.6% (inactive) | – |
| COc1ccc(C(C)=O)c(OC(=O)c2ccco2)c1 | -5.71% (inactive) | – |
| COc1ccc2nccc(C(=O)O)c2c1 | -4.23% [at 25.6 µM] (inactive) | – |
| Cc1cccc(-c2nnc(SCc3ccccc3)o2)c1 | -29.6% (inactive) | – |
| COc1ccc(CCNC(=O)CC(NS(=O)(=O)c2ccc(NC(C)=O)cc2)C(C)C)cc1OC (configuration not stated) | – | 15.8 µM (active) |
| CC(C)(C)OC(=O)COc1cc(OCC(=O)OC(C)(C)C)c2c(=O)cc(-c3ccccc3)oc2c1 | – | inactive |
| Cc1cc2c(nc1C)CCCCN2C[C@H](O)CN1CCCc2nc(-c3ccc(Br)cc3)ccc21 | -29.7% [at 11.4 µM] (inactive) | – |
| C=CCOc1ccc(CNC(C)(C)CO)cc1OCC | 2.18% (inactive) | – |
| O=C(CCn1nc(-c2ccc(Cl)cc2)ccc1=O)NCc1ccccn1 | – | 10 µM (active) |
| Cc1ccc(S(=O)(=O)c2cc3ccccc3oc2=Nc2ccc3c(c2)OCO3)cc1 | – | 2 µM (active) |
| O=C(O)c1ccc(Cc2ccccc2C(=O)O)cc1 | -8.32% [at 11.4 µM] (inactive) | – |
| O=C1CCCC=C1[C@@H](O)CCOC(c1ccccc1)(c1ccccc1)c1ccccc1 | -80.3% [at 11.4 µM] (inactive) | – |
| COC(=O)N1CCC[C@@]2(CCN(c3ccncc3)C2)C1 | – | 3.98 µM (active) |
| CN1CCN(CCCBr)CC1 | 9.1% [at 11.4 µM] (inactive) | – |
| CCC(=O)c1ccc(OCC(O)CN2CCCCC2)cc1 (configuration not stated) | 13.7% (inactive) | – |
| Cc1ccc(Cl)cc1N1CCN(S(=O)(=O)c2ccc3c(c2)OCCO3)CC1 | -22.3% (inactive) | – |
| Clc1ccccc1-c1nc(Nc2ccncc2)c2ccccc2n1 | – | 3.98 µM (active) |
| CCOc1ccc(-n2c(N)c(C(=O)NCc3cccnc3)sc2=S)cc1 | – | 2 µM (active) |
| COCCNC(=O)[C@H](C)[C@@H]1C[C@@]1(C)[C@@H](NC(=O)OCc1ccccc1)c1ccccc1 | – | 7.94 µM (active) |
| OC(COCC1COc2ccccc2O1)CN1CCN(c2ccccc2F)CC1 (configuration not stated) | -2.81% (inactive) | – |
